# Reference: PubChem BioAssay (Tox21)
# A number with no mark means an inactive call. Results filed as inconclusive are left out. Where a call stands in place of a potency, no number is given. Calls of active or inactive are those of the source. Calls come from the whole dose curve; as a rule, active = well fitted curve in the direction sought with a large enough effect in the repeat runs; inconclusive = weak or mixed curves; inactive = no such curve, though single readings can be large; an effect the other way counts as inactive or inconclusive.
# Experiments:
# [1] = qHTS RealTime-Glo MT Cell Viability Assay in HEK293 cells - 16 hour (AID 1224872); note: top concentration of the series differs between compounds; nearly all actives have a fitted effect of over 50% in size
# Procedure, shortened: (§1)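 Luminescence generated by NanoLuc from substrate produced by living HEK293 cells served as the viability signal. Each value reflects the reading at its stated time point during continuous 40 h compound exposure at 37 C.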
# [2] = qHTS RealTime-Glo MT Cell Viability Assay in HepG2 cells - 8 hour (AID 1224873); note: nearly all actives have a fitted effect of over 55% in size
# Procedure, shortened: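 Real-time viability: cells seeded at 600 per well together with NanoLuc and cell-permeant prosubstrate, compounds added after 5 h incubation. Luminescence tracked at 0, 8, 16, 24, 32 and 40 h of exposure.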
# [3] = qHTS RealTime-Glo MT Cell Viability Assay in HEK293 cells - 40 hour (AID 1224874); conditions: RealTime-Glo luminescence; max response: stronger effect = lower value; note: nearly all actives have a fitted effect of over 50% in size
# Procedure, shortened: (§2)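 600 HEK293 cells per well, dispensed already mixed with RealTime-Glo MT reagents. Compound dosing came 5 h later. The same wells were read for luminescence at 0, 8, 16, 24, 32 and 40 h of exposure at 37 C.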
# [4] = A CellTox Green Cytotoxicity Assay to monitor cytotoxicity in HEK293 cells - 24 hour (AID 1224875); note: series mostly up to about 77 µM; nearly all actives have a fitted effect of over 45% in size
# Procedure, shortened: (§3)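 Dead-cell fluorescence measured kinetically: asymmetric cyanine dye, HEK293, 600 cells/well, 5 h settle, 23 nL cpd/DMSO, 37 C, reads 0–40 h every 8 h.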
# [5] = A CellTox Green Cytotoxicity Assay to monitor cytotoxicity in HepG2 cells - 16 hour (AID 1224876); note: nearly all actives have a fitted effect of over 45% in size
# Procedure, shortened: (§4)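 First, HepG2 cells (600/well) mixed with reagent were plated; second, after 5 h at 37 C they received compounds via pintool; third, fluorescence was measured at 0 h through 40 h at 8 h intervals.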
# [6] = qHTS RealTime-Glo MT Cell Viability Assay in HepG2 cells - 32 hour (AID 1224877); note: nearly all actives have a fitted effect of over 55% in size; note: potency is the fitted concentration of half-maximal effect
# Procedure, shortened: (§5)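 Tox21 10K library screened in qHTS format on HepG2 cells carrying RealTime-Glo reagents. Compounds were added after a 5 h preincubation, and the luminescent signal from continuous culture was measured repeatedly during 40 h treatment.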
# [7] = A CellTox Green Cytotoxicity Assay to monitor cytotoxicity in HepG2 cells - 24 hour (AID 1224878); note: nearly all actives have a fitted effect of over 45% in size; note: potency is the fitted concentration of half-maximal effect
# Procedure, shortened: as §4
# [8] = A CellTox Green Cytotoxicity Assay to monitor cytotoxicity in HepG2 cells - 40 hour (AID 1224879); note: nearly all actives have a fitted effect of over 40% in size; note: potency is the fitted concentration of half-maximal effect
# Procedure, shortened: as §4
# [9] = qHTS RealTime-Glo MT Cell Viability Assay in HEK293 cells - 0 hour (AID 1224880); note: top concentration of the series differs between compounds; nearly all actives have a fitted effect of over 45% in size
# Procedure, shortened: as §2
# [10] = A CellTox Green Cytotoxicity Assay to monitor cytotoxicity in HEK293 cells - 32 hour (AID 1224881); note: nearly all actives have a fitted effect of over 40% in size
# Procedure, shortened: as §3
# [11] = A CellTox Green Cytotoxicity Assay to monitor cytotoxicity in HepG2 cells - 0 hour (AID 1224882); note: nearly all actives have a fitted effect of over 35% in size
# Procedure, shortened: as §4
# [12] = A CellTox Green Cytotoxicity Assay to monitor cytotoxicity in HepG2 cells - 32 hour (AID 1224883); note: nearly all actives have a fitted effect of over 50% in size; note: potency is the fitted concentration of half-maximal effect
# Procedure, shortened: as §4
# [13] = A CellTox Green Cytotoxicity Assay to monitor cytotoxicity in HEK293 cells - 8 hour (AID 1224884); note: nearly all actives have a fitted effect of over 35% in size
# Procedure, shortened: as §3
# [14] = qHTS RealTime-Glo MT Cell Viability Assay in HepG2 cells - 16 hour (AID 1224885); note: nearly all actives have a fitted effect of over 50% in size
# Procedure, shortened: as §5
# [15] = qHTS RealTime-Glo MT Cell Viability Assay in HEK293 cells - 24 hour (AID 1224886)
# Procedure, shortened: as §1
# [16] = A CellTox Green Cytotoxicity Assay to monitor cytotoxicity in HEK293 cells - 16 hour (AID 1224888); note: nearly all actives have a fitted effect of over 35% in size
# Procedure, shortened: as §3
# [17] = qHTS RealTime-Glo MT Cell Viability Assay in HepG2 cells - 0 hour (AID 1224889); note: nearly all actives have a fitted effect of over 50% in size
# Procedure, shortened: as §5
# [18] = A CellTox Green Cytotoxicity Assay to monitor cytotoxicity in HepG2 cells - 8 hour (AID 1224890); note: nearly all actives have a fitted effect of over 45% in size
# Procedure, shortened: as §4
# [19] = qHTS RealTime-Glo MT Cell Viability Assay in HEK293 cells - 8 hour (AID 1224887)
# Procedure, shortened: as §2
# [20] = A CellTox Green Cytotoxicity Assay to monitor cytotoxicity in HEK293 cells - 40 hour (AID 1224871); note: nearly all actives have a fitted effect of over 45% in size
# Procedure, shortened: as §3
Structure (SMILES),Potency [1],Potency [2],max response [3],Potency [4],Potency [5],Potency [6],Potency [7],Potency [8],Potency [9],Potency [10],Potency [11],Potency [12],Potency [13],Potency [14],Potency [15],Potency [16],Potency [17],Potency [18],Potency [19],Potency [20]
CN(N=O)c1ccc([N+](=O)[O-])cc1,inactive,inactive,-1.54%,inactive,inactive,inactive,43.6 µM (active),43.6 µM (active),inactive,inactive,inactive,43.6 µM (active),inactive,inactive,inactive,inactive,inactive,inactive,,
Clc1cccc2ccccc12,inactive,inactive,-5.43%,,inactive,inactive,inactive,inactive,inactive,,inactive,inactive,inactive,inactive,inactive,inactive,inactive,inactive,inactive,
COC(C)(C)CCC[C@H](C)C/C=C/C(C)=C/C(=O)OC(C)C,inactive,inactive,-3.6%,inactive,inactive,,inactive,inactive,inactive,,inactive,inactive,inactive,inactive,inactive,,inactive,inactive,,
C[C@H]1CNCCc2ccc(Cl)cc21,inactive,inactive,-6.61%,inactive,inactive,inactive,inactive,inactive,inactive,inactive,inactive,inactive,inactive,inactive,inactive,inactive,inactive,inactive,,
CC(C)N(CCC(C(N)=O)(c1ccccc1)c1ccccn1)C(C)C (configuration not stated),inactive,inactive,2.75%,inactive,inactive,inactive,inactive,inactive,inactive,inactive,inactive,inactive,,inactive,inactive,inactive,inactive,inactive,inactive,
c1ccc(C2CC2)c(OCC2=NCCN2)c1,inactive,inactive,3.13%,inactive,inactive,,inactive,inactive,inactive,inactive,inactive,inactive,inactive,inactive,inactive,inactive,inactive,,inactive,
O=C(NC(=O)c1c(F)cccc1F)Nc1cc(Cl)c(Oc2ncc(C(F)(F)F)cc2Cl)c(Cl)c1,,,,inactive,inactive,,inactive,inactive,inactive,inactive,inactive,inactive,,,,inactive,inactive,inactive,inactive,inactive
CC1C(=O)C[C@]2(C(C)C)C[C@H]12 (some centres not stated),inactive,inactive,9.37%,inactive,inactive,inactive,inactive,inactive,inactive,inactive,inactive,inactive,inactive,inactive,inactive,inactive,,inactive,inactive,
NNC(=O)c1cccnc1,inactive,inactive,12.4%,inactive,inactive,,inactive,inactive,inactive,inactive,inactive,inactive,inactive,inactive,inactive,inactive,inactive,inactive,inactive,
ClCc1cccc(Cl)c1,inactive,inactive,-0.225%,inactive,inactive,,inactive,inactive,inactive,inactive,inactive,inactive,inactive,inactive,inactive,inactive,inactive,inactive,inactive,
CCOC(=O)[C@]1(c2ccccc2)Oc2ccccc2[C@@H]1N,,inactive,,inactive,inactive,inactive,inactive,inactive,inactive,inactive,inactive,inactive,inactive,inactive,,inactive,inactive,inactive,inactive,
CCCCN(N=O)C(=N)N[N+](=O)[O-],inactive,inactive,,inactive,inactive,inactive,inactive,inactive,inactive,inactive,inactive,inactive,inactive,inactive,inactive,inactive,,inactive,,
NC(=O)CI,inactive,,1.19%,,,9.86 µM (active),,,inactive,,inactive,,,,,,,,inactive,
Oc1ccc(Cl)c(Cl)c1Cl,,,,,inactive,inactive,,,inactive,inactive,inactive,,inactive,inactive,,inactive,,inactive,inactive,
CC(C)(OO)c1ccccc1,inactive,,-0.0681%,inactive,inactive,inactive,inactive,inactive,,inactive,inactive,inactive,,inactive,inactive,inactive,,,,
COP(=O)(OC)O/C(=C/Cl)c1cc(Cl)c(Cl)cc1Cl,,,,inactive,inactive,inactive,inactive,36.6 µM (active),inactive,inactive,inactive,,inactive,inactive,,inactive,inactive,inactive,,
ClP(Cl)(Cl)(Cl)Cl,,,,inactive,inactive,,,,inactive,,inactive,,inactive,,,inactive,,inactive,inactive,
